The values that follow come from the supplement of paper PMC10849652.

About 7,900 targets were measured; listed, in parts, are those with a hit and a random draw of the rest. About 0.6% of all pairs of compound and target were hits. A number with no mark means an inactive call.

Sequence of UniProt Q86VD7 (Q86VD7 whole entry, looked up): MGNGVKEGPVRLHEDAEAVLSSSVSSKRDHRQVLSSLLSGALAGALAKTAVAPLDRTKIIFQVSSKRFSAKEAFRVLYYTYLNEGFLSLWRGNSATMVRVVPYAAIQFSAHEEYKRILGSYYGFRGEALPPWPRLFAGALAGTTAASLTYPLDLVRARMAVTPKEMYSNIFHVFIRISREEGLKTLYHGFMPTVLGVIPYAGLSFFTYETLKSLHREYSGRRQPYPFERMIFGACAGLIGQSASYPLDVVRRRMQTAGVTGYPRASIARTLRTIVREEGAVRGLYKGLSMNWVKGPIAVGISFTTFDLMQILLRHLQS
Sequence of UniProt P51571 (P51571 whole entry, looked up): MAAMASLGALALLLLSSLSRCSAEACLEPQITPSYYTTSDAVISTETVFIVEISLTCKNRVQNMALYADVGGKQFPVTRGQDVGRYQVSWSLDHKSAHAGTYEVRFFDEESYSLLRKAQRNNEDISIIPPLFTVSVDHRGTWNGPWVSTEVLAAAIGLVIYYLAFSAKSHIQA
Sequence of UniProt Q9BZD2 (Q9BZD2 whole entry, looked up): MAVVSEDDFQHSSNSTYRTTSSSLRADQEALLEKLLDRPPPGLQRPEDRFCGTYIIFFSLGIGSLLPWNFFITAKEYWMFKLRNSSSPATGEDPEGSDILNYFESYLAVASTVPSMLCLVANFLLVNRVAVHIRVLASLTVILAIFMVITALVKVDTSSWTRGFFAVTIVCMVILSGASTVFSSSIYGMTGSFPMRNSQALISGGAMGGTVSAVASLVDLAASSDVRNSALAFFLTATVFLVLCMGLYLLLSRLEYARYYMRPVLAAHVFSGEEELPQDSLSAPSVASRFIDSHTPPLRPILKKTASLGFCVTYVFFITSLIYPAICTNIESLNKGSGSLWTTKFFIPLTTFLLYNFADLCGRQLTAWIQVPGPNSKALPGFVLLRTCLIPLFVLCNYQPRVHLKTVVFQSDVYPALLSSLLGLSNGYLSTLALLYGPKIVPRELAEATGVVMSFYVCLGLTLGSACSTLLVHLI
Sequence of UniProt P02786 (P02786 whole entry, looked up): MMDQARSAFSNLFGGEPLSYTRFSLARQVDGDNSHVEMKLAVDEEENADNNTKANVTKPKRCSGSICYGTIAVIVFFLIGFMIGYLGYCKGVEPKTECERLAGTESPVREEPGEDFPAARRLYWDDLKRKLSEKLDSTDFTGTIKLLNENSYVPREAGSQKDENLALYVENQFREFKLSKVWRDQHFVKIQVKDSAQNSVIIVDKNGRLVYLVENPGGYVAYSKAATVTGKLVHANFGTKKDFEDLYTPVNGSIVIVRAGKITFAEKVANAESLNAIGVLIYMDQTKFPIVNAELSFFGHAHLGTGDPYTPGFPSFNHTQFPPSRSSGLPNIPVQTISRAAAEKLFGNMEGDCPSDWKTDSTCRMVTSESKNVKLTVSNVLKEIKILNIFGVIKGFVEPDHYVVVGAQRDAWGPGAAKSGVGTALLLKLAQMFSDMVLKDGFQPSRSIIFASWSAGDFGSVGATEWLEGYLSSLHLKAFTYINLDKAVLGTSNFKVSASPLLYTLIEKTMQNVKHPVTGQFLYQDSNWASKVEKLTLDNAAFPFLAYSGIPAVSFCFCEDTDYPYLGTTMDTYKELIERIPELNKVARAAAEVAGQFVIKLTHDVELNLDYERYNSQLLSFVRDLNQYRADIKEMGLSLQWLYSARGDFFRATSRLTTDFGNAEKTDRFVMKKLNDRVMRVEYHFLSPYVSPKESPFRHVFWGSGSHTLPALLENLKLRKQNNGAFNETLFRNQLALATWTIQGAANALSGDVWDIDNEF
Sequence of UniProt Q15582 (Q15582 whole entry, looked up): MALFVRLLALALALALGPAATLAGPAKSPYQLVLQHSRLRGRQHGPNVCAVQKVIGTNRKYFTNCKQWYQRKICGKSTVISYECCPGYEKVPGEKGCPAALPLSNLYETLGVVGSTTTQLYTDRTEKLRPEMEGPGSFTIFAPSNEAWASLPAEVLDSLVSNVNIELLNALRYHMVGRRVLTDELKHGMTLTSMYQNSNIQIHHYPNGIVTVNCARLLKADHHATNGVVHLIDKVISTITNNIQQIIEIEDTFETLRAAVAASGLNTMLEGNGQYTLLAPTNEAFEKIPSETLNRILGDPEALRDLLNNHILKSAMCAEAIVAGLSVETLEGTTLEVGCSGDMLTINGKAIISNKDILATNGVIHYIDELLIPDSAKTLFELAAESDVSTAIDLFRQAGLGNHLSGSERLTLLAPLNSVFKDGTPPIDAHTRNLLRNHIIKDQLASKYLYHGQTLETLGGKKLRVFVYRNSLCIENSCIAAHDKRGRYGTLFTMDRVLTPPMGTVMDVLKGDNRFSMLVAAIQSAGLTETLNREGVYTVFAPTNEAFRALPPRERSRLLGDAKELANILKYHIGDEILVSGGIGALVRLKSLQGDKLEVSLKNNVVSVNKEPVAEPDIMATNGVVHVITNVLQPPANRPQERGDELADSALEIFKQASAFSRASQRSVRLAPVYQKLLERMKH
Sequence of UniProt O43815 (O43815 whole entry, looked up): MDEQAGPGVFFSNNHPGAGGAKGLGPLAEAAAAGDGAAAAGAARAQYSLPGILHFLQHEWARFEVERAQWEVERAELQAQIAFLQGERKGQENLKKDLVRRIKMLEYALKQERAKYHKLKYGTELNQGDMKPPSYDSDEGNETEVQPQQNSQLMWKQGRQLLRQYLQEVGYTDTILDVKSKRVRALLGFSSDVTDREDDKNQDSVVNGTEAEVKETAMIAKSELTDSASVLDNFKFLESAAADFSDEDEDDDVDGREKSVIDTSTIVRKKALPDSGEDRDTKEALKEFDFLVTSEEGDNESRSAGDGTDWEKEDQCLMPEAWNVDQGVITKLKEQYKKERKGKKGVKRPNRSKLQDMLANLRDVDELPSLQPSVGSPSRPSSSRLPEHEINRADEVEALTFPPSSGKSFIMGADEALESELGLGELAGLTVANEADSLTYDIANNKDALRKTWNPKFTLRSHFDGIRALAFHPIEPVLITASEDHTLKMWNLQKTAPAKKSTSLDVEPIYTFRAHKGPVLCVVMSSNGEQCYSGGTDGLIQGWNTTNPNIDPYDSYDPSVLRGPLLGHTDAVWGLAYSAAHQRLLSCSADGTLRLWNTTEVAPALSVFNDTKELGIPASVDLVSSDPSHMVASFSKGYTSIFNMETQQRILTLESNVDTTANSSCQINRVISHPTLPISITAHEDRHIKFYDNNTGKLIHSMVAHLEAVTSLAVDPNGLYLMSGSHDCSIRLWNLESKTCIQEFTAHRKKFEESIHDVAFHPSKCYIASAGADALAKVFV
Sequence of UniProt O95772 (O95772 whole entry, looked up): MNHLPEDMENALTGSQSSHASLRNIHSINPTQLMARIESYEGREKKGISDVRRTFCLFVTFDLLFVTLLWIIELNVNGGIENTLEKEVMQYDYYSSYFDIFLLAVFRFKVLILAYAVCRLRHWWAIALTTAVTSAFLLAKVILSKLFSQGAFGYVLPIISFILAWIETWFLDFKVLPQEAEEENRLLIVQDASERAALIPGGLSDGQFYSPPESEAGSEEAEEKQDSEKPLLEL
Sequence of UniProt Q96CQ1 (Q96CQ1 whole entry, looked up): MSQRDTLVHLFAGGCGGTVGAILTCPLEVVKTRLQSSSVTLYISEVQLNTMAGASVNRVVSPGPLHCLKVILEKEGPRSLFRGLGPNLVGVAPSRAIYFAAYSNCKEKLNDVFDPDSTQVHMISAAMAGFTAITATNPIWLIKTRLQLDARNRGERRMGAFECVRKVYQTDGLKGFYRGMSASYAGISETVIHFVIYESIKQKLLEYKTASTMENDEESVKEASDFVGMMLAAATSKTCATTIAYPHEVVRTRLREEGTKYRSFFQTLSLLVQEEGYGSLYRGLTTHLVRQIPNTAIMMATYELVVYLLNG
Sequence of UniProt Q9NQZ5 (Q9NQZ5 whole entry, looked up): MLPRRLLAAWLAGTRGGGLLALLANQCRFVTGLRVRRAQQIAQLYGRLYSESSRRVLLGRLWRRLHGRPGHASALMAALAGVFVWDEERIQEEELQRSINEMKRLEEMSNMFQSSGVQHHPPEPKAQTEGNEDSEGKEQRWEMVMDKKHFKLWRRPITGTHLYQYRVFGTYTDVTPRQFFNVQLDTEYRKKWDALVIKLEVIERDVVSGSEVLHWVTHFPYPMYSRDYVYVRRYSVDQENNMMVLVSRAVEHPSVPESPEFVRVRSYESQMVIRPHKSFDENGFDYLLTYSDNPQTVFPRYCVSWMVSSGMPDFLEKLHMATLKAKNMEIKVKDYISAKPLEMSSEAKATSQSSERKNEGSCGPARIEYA
Sequence of UniProt Q9NYB0 (Q9NYB0 whole entry, looked up): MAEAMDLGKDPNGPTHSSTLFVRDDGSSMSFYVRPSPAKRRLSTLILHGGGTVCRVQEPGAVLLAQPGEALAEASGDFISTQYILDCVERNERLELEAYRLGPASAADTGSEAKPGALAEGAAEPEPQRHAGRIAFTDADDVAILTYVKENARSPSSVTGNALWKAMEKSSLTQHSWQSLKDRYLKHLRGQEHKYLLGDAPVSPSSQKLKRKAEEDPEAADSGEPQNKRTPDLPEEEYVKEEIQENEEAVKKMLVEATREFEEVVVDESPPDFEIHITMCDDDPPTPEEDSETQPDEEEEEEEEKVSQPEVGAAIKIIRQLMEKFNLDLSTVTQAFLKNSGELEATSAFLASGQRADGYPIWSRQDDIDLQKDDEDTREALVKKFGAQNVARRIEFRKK
Sequence of UniProt Q8N357 (Q8N357 whole entry, looked up): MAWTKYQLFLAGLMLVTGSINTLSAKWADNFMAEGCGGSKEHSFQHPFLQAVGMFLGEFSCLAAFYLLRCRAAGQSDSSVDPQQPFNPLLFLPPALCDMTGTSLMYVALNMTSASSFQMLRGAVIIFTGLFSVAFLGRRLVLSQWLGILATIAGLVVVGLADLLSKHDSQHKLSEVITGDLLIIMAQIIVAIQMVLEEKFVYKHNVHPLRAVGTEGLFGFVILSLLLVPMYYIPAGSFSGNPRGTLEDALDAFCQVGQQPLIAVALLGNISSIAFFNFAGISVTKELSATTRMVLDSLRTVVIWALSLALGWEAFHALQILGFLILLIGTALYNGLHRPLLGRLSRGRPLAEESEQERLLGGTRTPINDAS

Compound in this assay: C1=CC=C(C=C1)C2=NC(=C(N2)C3=CC=NC=C3)C4=CC(=C(C=C4)Cl)O
As to the kind of experiment: log2 fold change, soluble protein after heating vs DMSO (PISA); higher = thermal stabilisation; K562 cells, 10 uM, 30 min; active = over 0.2 and 3.5 SD of the protein, either way, in both replicates (recomputed). A digest of the protocol:
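Soluble protein was quantified by TMTpro 16plex LC-MS/MS after channel sums were equalised. It was obtained as the supernatant after 21,000xg for 90 min from pooled aliquots of K562 cells (2×10^6 cells/mL, 10 μM compound, 30 min) heated for 3 min across 48°C-58°C and extracted in PBS with 0.5% NP-40 at 4°C. Thermal stability values are relative to control samples and come from duplicates. They are given as log2 fold changes.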
With STAT3 (UniProt P40763), the log2 fold change was 0.011.
In the case of SNX3 (UniProt O60493), the log2 fold change is 0.123.
Under SLC25A42 (UniProt Q86VD7) stands 0.079; under STRN (UniProt O43815), 0.213 (active).
The value for SNX11 (UniProt Q9Y5W9) was -0.035.
The value for STARD3NL (UniProt O95772) was 0.11; that for SNX12 isoform 1 (UniProt Q9UMY4) was 0.039; that for SRC isoform 2 (UniProt P12931) was 0.036.
Take SLIRP (UniProt Q9GZT3): the log2 fold change was 0.023.
Under SPG11 (UniProt Q96JI7) stands -0.275.
With TMBIM1 (UniProt Q969X1), the log2 fold change is 0.517 (active).
Consider TJP2 isoform 7 (UniProt Q9UDY2), for which the log2 fold change was 0.008.
Under SMAD2 (UniProt Q15796) stands -0.05.
The value for TERF2IP (UniProt Q9NYB0) was -0.038.
As to STK25 (UniProt O00506), the log2 fold change is -0.025.
Under STARD7 (UniProt Q9NQZ5) stands 0.017; under TCERG1 (UniProt O14776), 0.015.
Under SREK1 isoform 2 (UniProt Q8WXA9) stands 0.233; under TBC1D23 (UniProt Q9NUY8), -0.032; under TGFBI (UniProt Q15582), 0.009.
Under TFRC (UniProt P02786) stands 0.023; under SSR4 (UniProt P51571), -0.031; under THYN1 (UniProt Q9P016), -0.032.
In the case of SLC44A2 isoform 2 (UniProt Q8IWA5), the log2 fold change is 0.073.
In the case of SLC25A36 (UniProt Q96CQ1), the log2 fold change was -0.104.
Under TEX30 (UniProt Q5JUR7) stands -0.01; under TLK1 (UniProt Q9UKI8), 0.01; under SRI (UniProt P30626), 0.185.
The value for SLC35F6 (UniProt Q8N357) was 0.417 (active).
The value for SPTBN4 (UniProt Q9H254) was 0.035.
Turning to SNRPD3 (UniProt P62318), the log2 fold change was -0.113.
The value for SLC29A3 (UniProt Q9BZD2) was 0.064; that for SLC27A1 (UniProt Q6PCB7) was 0.016.
As to SLC30A7 (UniProt Q8NEW0), the log2 fold change was 0.109.
As for SLC7A6OS (UniProt Q96CW6), the log2 fold change is 0.045.
Under STEAP3 isoform 2 (UniProt Q658P3) stands -0.008.
The value for TAX1BP1 (UniProt Q86VP1) was -0.044.
